High-throughput results as filed in PubChem BioAssay.
HEK293 tox: HEK 293 cell cytotoxicity; HEK 293 viability, ATP luminescence (CellTiter-Glo), 48-72 h; Potency, µM (top dose mostly 115 µM), for inactives: at the highest dose activity change, negative = cytotoxicity, actives largely listed as inhibitors; actives 6.6% (n = 94,000); note: nearly all actives have a fitted effect of over 60% in size
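Luminescence from cellular ATP, measured with CellTiter-Glo, indicates HEK 293 viability. Cells plated at 250 cells/well are treated with compound for 48 or 72 hr at 37 degree Celsius before reagent addition.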
NPR1 antag: antagonists of human natriuretic peptide receptor Npr1; HEK293 hNpr1 GloSensor cGMP, ANP-stimulated luminescence; actives 1.6% (n = 76,000); P16066; Potency, µM (highest dose often 46.3 µM), inactives show at the top dose activity change, negative = inhibition, most hits filed as inhibitors; calls by dose curve; note: nearly all actives have a fitted effect of over 60% in size
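HEK293 cells stably expressing human Npr1 and cGMP GloSensor pGS-40F, loaded 2 h with 2% GloSensor reagent, given compound 30 min at room temperature. Luminescence read before and 20 min after 0.1 nM hNppA.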
NIH3T3 tox: NIH 3T3 cell cytotoxicity; NIH 3T3 viability, CellTiter-Glo ATP luminescence, 48-72 h; Potency, µM (doses to about 96.7 µM), for inactives: top-dose activity change, negative = cytotoxicity, hits mostly inhibitors; actives 4.3% (n = 94,000); note: nearly all actives have a fitted effect of over 55% in size
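Cytotoxicity was measured by CellTiter-Glo ATP luminescence after 48 or 72 h compound exposure at 37 °C. Mouse NIH 3T3 fibroblasts were seeded at 400 cells/well and dosed by 23 nL pin transfer.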
Luciferase inh: Photinus pyralis luciferase inhibition; purified P. pyralis luciferase, luminescence, biochemical; Potency, µM (top dose mostly 115 µM), usual class: inhibitors; actives 2.5% (n = 76,000); note: nearly all actives have a fitted effect of over 65% in size
Target sequence (P08659 whole entry, looked up): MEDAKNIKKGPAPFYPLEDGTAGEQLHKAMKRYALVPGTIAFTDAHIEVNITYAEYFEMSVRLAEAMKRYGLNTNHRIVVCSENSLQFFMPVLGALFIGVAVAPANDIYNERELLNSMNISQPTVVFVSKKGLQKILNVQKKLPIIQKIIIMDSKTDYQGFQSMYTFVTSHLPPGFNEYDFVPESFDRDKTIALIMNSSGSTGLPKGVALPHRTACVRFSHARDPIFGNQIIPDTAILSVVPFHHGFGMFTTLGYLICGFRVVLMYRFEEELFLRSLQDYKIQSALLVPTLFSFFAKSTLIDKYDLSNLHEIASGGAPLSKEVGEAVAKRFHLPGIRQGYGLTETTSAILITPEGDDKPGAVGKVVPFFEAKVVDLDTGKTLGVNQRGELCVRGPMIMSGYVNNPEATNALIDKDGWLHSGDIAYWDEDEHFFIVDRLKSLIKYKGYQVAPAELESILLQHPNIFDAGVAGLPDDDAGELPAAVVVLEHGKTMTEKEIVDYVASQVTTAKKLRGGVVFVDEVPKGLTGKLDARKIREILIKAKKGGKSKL
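FLuc 10nM, D-luciferin 10uM, ATP 10uM, Mg acetate 10mM, Tris acetate pH 7.5, Tween/BSA; cpd qHTS; enzyme added last; CCD luminescence.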
Active calls of the source: *; i = inactive; ? = inconclusive; nt = no result shown; ! = a repeat was not active; [ ] = another dose, or the depositor's remark. An excerpt weighted towards active compounds, which were near 11% of everything screened. Unless noted, calls come from the whole dose curve; as a rule, active = well fitted curve in the direction sought with a large enough effect; inconclusive = small, poorly fitted or top-dose-only effect, or another doubt; inactive = no such curve, though single readings can be large; an effect the other way counts as inactive or inconclusive. % is set by controls: 0 for no effect and ±100 for the full control effect; potency is the fitted concentration of half-maximal effect.

SMILES | HEK293 tox | NPR1 antag | NIH3T3 tox | Luciferase inh
CCOCCOC1CCN(C(=O)NCc2ccccc2)CC1 | -2% | 0% | i | i
Cn1ncc2c(C(=O)NCC(F)(F)F)cc(-c3ccc(Cl)cc3Cl)nc21 | -5% | nt | -42% | nt
CN(CCc1ccccc1)C1(C(=O)N2CCCC(C#N)C2)Cc2ccccc2C1 (stereo not drawn) | ? | -16% | ? | i
CC(C)NC(=O)c1cc(-c2ccc(F)cc2)cn1C | -1% | 7% | -5% | i
CN1CC2(CCN(C(=O)c3ccnn3C)CC2)CC1C(=O)N1CCOCC1 (stereo not drawn) | -3% | 10% | i | i
Cc1ccsc1C(=O)N1CCC2(CC1)CC(N(Cc1ccc(F)cc1)C1CC1)CCO2 (stereo not drawn) | ? | -25% | ? | i
COc1ccc(CN2CCOC[C@H]2c2ncc(-c3ccc(OC)cc3)[nH]2)cc1 | 89µM* | -5%[70.6 µM] | ? | i
Cc1nc2cnccn2c1C(=O)NCCc1cccc(F)c1 | -14%[172 µM] | nt | -4%[138 µM] | nt
O=[S+]([O-])(c1ccccc1)N1CCN(c2nccc(Nc3ccccc3Cl)n2)CC1 | ? | nt | 28µM* | nt
Cc1ccc(NC(=O)N2CC(C(=O)N(C)C)C3(CCOCC3)C2)c(C)c1 (stereo not drawn) | 1% | 1% | -11% | i
CC(C)Oc1cccc2c1c(NC(=O)C1CCCO1)nn2Cc1ccccc1 (stereo not drawn) | 45µM* | 4% | ? | i
O=C(CCn1cncn1)N1CCOc2c(O)cc(-c3cccc(Cl)c3)cc2C1 | ? | 7% | ? | i
Cc1ccc(C(=O)N2CCN(Cc3ccc(=O)n(C)c3)CC2)cc1F | -5% | 0% | -21% | i
O=C(COc1ccc(Cl)cc1)N1CCc2n[nH]c(=O)n2CC1 | 1% | 0% | -1% | i
CCn1c(COc2ccc(C)nc2)nnc1C1CC(N)C1 (stereo not drawn) | -10% | 0% | -13% | i
C=CCCC(CN1CCCC1)Oc1ccc(-c2ccccc2)nn1 (stereo not drawn) | ? | 4% | ? | i
Cc1oc(C(O)c2cncnc2)nc1C(=O)Nc1ccc(N2CCOCC2)cc1 (stereo not drawn) | -12%[172 µM] | -2%[70.6 µM] | ? | 18µM*
COc1ccc(NC(=O)O[C@@H]2CO[C@H]3[C@@H]2OC[C@@H]3NS(=O)(=O)c2ccc(NC(C)=O)cc2)cc1 | -6% | -1% | ? | 45µM*
COc1ccccc1Nc1ccnc(N2CCC(C(=O)NCCSC)CC2)n1 | ? | nt | 40µM* | nt
COc1ccc(C(=O)Nc2cnc(-c3ccc(Cl)cc3)nc2)cc1 | ? | -27% | i | ?
CNC(=O)CCn1ncc2cc(OCc3ccccc3-c3ccc(OC)cc3Cl)ccc21 | ? | -12% | ? | i
O=C1CCN(Cc2ccncc2)CCCC(c2nc(-c3cccnc3)no2)CCN1 (stereo not drawn) | i | 2% | -2% | i
C=CCNC(=O)[C@@H]1Cc2cn(Cc3c(C)noc3C)c3cccc(c23)[C@H](CC(C)C)N1 | 100µM* | 0%[70.6 µM] | 112µM* | i
COc1ccc(-c2cc(C[C@H]3CNCC[C@H]3CC(=O)NCc3ccc4c(c3)OCO4)no2)cc1 | ? | -16% | 79µM* | i
O=c1c2nc(-c3cccc(O)c3)ccc2ncn1-c1ccccc1 | ? | 3%[70.6 µM] | 8.9µM* | 71µM*
SMILES | HEK293 tox | NPR1 antag | NIH3T3 tox | Luciferase inh
Cc1noc(-c2cccn3c(CNC(=O)c4ccccc4C)nnc23)n1 | -1% | 1% | i | i
Cc1ccc(C2=NC3(CCN(C(=O)c4ccco4)CC3)ON2)cc1 | -24% | -13% | -16% | 28µM*
Cc1ccc(NC(=O)N2C[C@@H](F)C[C@H]2C(=O)N2CCc3ccccc3C2)cc1Cl | 28µM* | -13% | ? | i
Cc1cccc(-c2noc(CCC(=O)N3CCC(C)(c4noc(C)n4)CC3)n2)c1 | 45µM* | -12% | ? | i
COc1ccccc1-c1cccc(CN2CCCC(C(=O)NCC(F)(F)F)C2)c1 (stereo not drawn) | 45µM* | nt | ? | nt
O=S(=O)(c1cccnc1)N1CCCC2(C1)Nc1cccnc1NC2=NCc1ccccc1 (stereo not drawn) | -2% | -2% | i | i
FC(F)(F)Oc1cccc(CN2CCNc3cc(Nc4cccnc4)ncc3C2)c1 | ? | -1%[70.6 µM] | ? | ?
COc1ccc(F)cc1-c1ccc(CN2CCC(N[S+](=O)([O-])c3ccc(C)cc3)C2)cc1 (stereo not drawn) | 32µM* | nt | 28µM* | nt
Cc1nn2c(c1-c1ccccc1Oc1ccccc1)N(C(=O)c1ccccc1)CCC2 | 56µM* | -25%[70.6 µM] | 45µM* | i
COc1ccc(Nc2n[nH]c(C(O)c3cccc(C(F)(F)F)c3)n2)cc1OC (stereo not drawn) | ? | -24%[70.6 µM] | -22%[138 µM] | i
Cc1ccc(-c2cccc(CN3CCCC3C(=O)NC3CCCC3)c2)cc1Cl (stereo not drawn) | 35µM* | nt | ? | nt
COc1ccc(F)cc1-c1ccc(CN2CCC(N[S+](=O)([O-])c3c(C)noc3C)C2)cc1 (stereo not drawn) | 45µM* | nt | ? | nt
CC1Oc2ccc(NC(=O)Cc3ccc(F)cc3)cc2CN(Cc2ccccc2F)C1=O (stereo not drawn) | ? | -19% | ? | ?
CCOCc1nc(C2CCCN(C(=O)c3ccnn3C)C2)no1 (stereo not drawn) | -1% | 1% | -9% | i
CC1=C[C@@H](CNCc2ccco2)[C@H](C(C)C)C[C@H]1Cc1nnc(C(C)(C)C)o1 | 63µM* | 1%[70.6 µM] | 100µM* | i
CN1CC(=O)N(C2CCNC2)Cc2c1ncnc2N1CCC(N2CCCCC2)CC1 (stereo not drawn) | i | nt | i | nt
COc1ccc(C)cc1-c1nccc2c(=O)cc(-c3cnn(C)c3)oc12 | ? | 1%[70.6 µM] | ? | i
COc1ccc2[nH]c(C(=O)N3CCN4CCS(=O)(=O)N(C5CC5)C(=O)C4C3)cc2c1 (stereo not drawn) | -18% | 3% | -15% | ?
O=C(Cc1cccc(Cl)c1)N1CCN(c2ccc3nnc(-c4ccccc4)n3n2)CC1 | 45µM* | nt | ? | nt
Cc1ccc(CC(=O)N2CCCN(c3cc(-c4ccc(C)c(C)c4)[nH]n3)CC2)cc1 | 32µM* | ? | 32µM* | i
Cc1ccc(C(=O)N2CCc3nc(-c4ccc(Cl)cc4)nc(-c4ccccc4)c3C2)cc1 | 50µM*! | 0% | ? | ?
O=C(c1ccccc1Cl)N1CCC2(CC1)Cc1ccccc1NC2=O | 45µM* | 5% | ? | i
O=C(c1ccc(OC2CCN(C(=O)c3cccc(Cl)c3)CC2)nc1)N1CCOCC1 | -25% | -1% | ? | i
O=C(c1ccc(Cl)cc1)N1CCC2(CC1)C(=O)NCN2CCc1ccc(Cl)cc1 | 40µM* | nt | ? | nt
Cc1cnc(C2CC2)n1C1CCN(C(=O)c2ccoc2)CC1 | -25% | 1% | -7% | i
